Laboratory results taken from PubChem BioAssay AID1259422 (The Scripps Research Institute Molecular Screening Center, 2018).
In all, about 640,000 compounds went through this assay and about 9,300 (1.5%) were called active. The entries come from a sample that favours actives as a whole. Values without a mark were called inactive. Rule as the data show it: active = inhibition above about 32%; inactive = the rest.

test: TEAD-YAP interaction inhibition, primary screen, TEAD-YAP interaction inhibitor project, luminescence, HEK-TIYL cells (AID 1259422); details: TEAD-Gal4/YAP UAS-luciferase luminescence, at 9.12 µM, stronger effect = higher value;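 also: 0% = median of test compound wells and 100% = reference inhibitor wells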

With `COc1ccc(-c2noc(CCC(=O)N(C)C)n2)cc1` as the compound, how does the inhibition read?
The inhibition was -26.2%.

For `CC(=O)NC1=NN(C(C)=O)C(C)(c2ccc(Cl)s2)S1` (centres undefined), which inhibition is on record?
Its inhibition is 63.5% (active).

For `O=C(CCSc1nc(-c2ccccc2)cs1)N1CCOCC1`, which inhibition is on record?
The inhibition was -10.1%.

Which inhibition does the source give for `COc1ccc2nc(NC(=O)c3ccccc3OC)sc2c1` here?
Its inhibition is 5.95%.

With `CC(=O)Oc1ccc(C(=O)Nc2ccncc2)cc1` as the compound, how does the inhibition read?
The inhibition was 1.93%.

Which inhibition does the source give for `Cc1cc(C)nc(/N=C(\N)Nc2cccc(C(F)(F)F)c2)n1` here?
Its inhibition is 36.7% (active).

Which inhibition does the source give for `Nc1nonc1-c1nc2ccccc2n1CC(=O)N/N=C\c1cccc(F)c1` here?
The inhibition was 10.8%.

For `Cc1cc(C(=O)N2CCOCC2)c2ccccc2n1`, which inhibition is on record?
Its inhibition is 6.26%.

Which inhibition does the source give for `CC(C(=O)N(C)c1ccccc1)N1C(=O)NC(c2ccccc2)(c2ccccc2)C1=O` (centres undefined) here?
The inhibition was 6.96%.

Which inhibition does the source give for `Cc1ccc(NC(=O)CN2CCN(c3ccc(Cl)cc3)CC2)cc1Br` here?
The inhibition was -5.18%.

Which inhibition does the source give for `O=C(Cc1cc(=O)[nH]c(=O)[nH]1)NCCCc1ccccc1` here?
Its inhibition is -5.86%.

With `O=C(CSCC(=O)Nc1ccc2ccccc2c1)NCC1CCCO1` (centres undefined) as the compound, how does the inhibition read?
The inhibition was -13.5%.

Which inhibition does the source give for `O=C(Nc1ccccc1F)c1oc2cccnc2c1NC(=O)C1CC1` here?
Its inhibition is 2.6%.

Which inhibition does the source give for `Cc1cccc(C(=O)Nc2sc3c(c2C(=O)Nc2ccccn2)CCCC3)c1` here?
The inhibition was -4.61%.

Which inhibition does the source give for `CCOc1ccccc1C(=O)NCc1ccccc1` here?
The inhibition was -14.4%.

With `Cc1cc(C(=O)COC(=O)c2cc(Cl)cc(Cl)c2N)c(C)n1CC1CCCO1` (centres undefined) as the compound, how does the inhibition read?
Its inhibition is 7.73%.

Which inhibition does the source give for `CC(=O)N1c2ccc(NC(=O)c3ccccc3)cc2C(C)(c2ccc(C)cc2)CC1(C)C` (centres undefined) here?
The inhibition was 13.9%.

For `COc1cccc(/C=N/N=C2/NC(=O)CS2)c1O`, which inhibition is on record?
Its inhibition is 58.3% (active).

For `COc1cccc(-c2nc3ccccc3c(=O)n2NC(=O)c2ccccc2C)c1`, which inhibition is on record?
Its inhibition is 2.18%.

Which inhibition does the source give for `CCN(CC)CCNC(=O)c1ccc2c(=O)n(CCN(CC)CC)c(=S)[nH]c2c1` here?
The inhibition was 18.8%.

Which inhibition does the source give for `CC(=O)Oc1ccc2occ(C(=O)c3ccc(C)cc3)c2c1` here?
Its inhibition is 41% (active).

With `COc1ccc(NC(=O)Cc2c[nH]c3ccccc23)cc1Cl` as the compound, how does the inhibition read?
Its inhibition is 4.42%.

Which inhibition does the source give for `Cn1c(/C(C#N)=C/c2ccccc2)nc2ccccc21` here?
The inhibition was 2.92%.

For `CC1=C(C(=O)Nc2ccc(Cl)cc2)C(c2cccc(Cl)c2)NC(=O)N1` (centres undefined), which inhibition is on record?
The inhibition was 6.92%.

With `CCOc1cccc2sc(N3CCOCC3)nc12` as the compound, how does the inhibition read?
The inhibition was -1.73%.

Which inhibition does the source give for `COc1ccc(Cl)cc1NC(=O)CC1C(=O)NCCN1C(=S)Nc1ccccc1` (centres undefined) here?
Its inhibition is 2.46%.

With `COc1cc(Nc2nc(Nc3cccc(N(C)C)c3)nc3nc[nH]c23)cc(OC)c1OC` as the compound, how does the inhibition read?
Its inhibition is 46% (active).

For `CNC(=O)c1cc(F)ccc1Nc1cc(Nc2ccc3c(c2)CCC(=O)N3)ncc1C(F)(F)F`, which inhibition is on record?
The inhibition was 78.9% (active).

Which inhibition does the source give for `COc1ccc(C2=CC(c3ccc(OC)c(OC)c3)n3ncnc3N2)cc1OC` (centres undefined) here?
The inhibition was 3.8%.

With `O=c1c2nccnc2[nH]c(=S)n1CCc1ccccc1` as the compound, how does the inhibition read?
Its inhibition is 32.2% (active).

Which inhibition does the source give for `N/C(=N/OC(=O)c1ccccc1I)c1nonc1N` here?
Its inhibition is -2.53%.

With `CN(C)c1cccc(C(=O)N2CCN(c3cccc(Cl)c3)CC2)c1` as the compound, how does the inhibition read?
The inhibition was 32.4% (active).

With `O=c1onc(-c2cccs2)n1Cc1ccccc1` as the compound, how does the inhibition read?
The inhibition was 4.82%.

For `O=c1c2cc(Cl)ccc2[nH]c(=S)n1Cc1cccnc1`, which inhibition is on record?
Its inhibition is -1.08%.

For `COc1ccc(NC(=O)CN2CCN(C)CC2)c(OC)c1`, which inhibition is on record?
The inhibition was -0.51%.

Which inhibition does the source give for `Cc1nc2c(C(=O)NCc3ccc(F)cc3)cnn2c(C)c1Cc1cccc(Cl)c1` here?
Its inhibition is 0.57%.

Which inhibition does the source give for `CCOc1ccccc1OCC(=O)NN` here?
The inhibition was 58.7% (active).

Which inhibition does the source give for `CCN(CC)C(=O)CSc1nc2c(C)c(C)ccc2cc1C#N` here?
The inhibition was 8.08%.

For `CC1CC1c1ccc(/C=C(\C#N)C(=O)Nc2cccc([N+](=O)[O-])c2)o1` (centres undefined), which inhibition is on record?
Its inhibition is -64.5%.

Which inhibition does the source give for `COc1ccccc1N1C(=O)C2C(C(C)=O)=NN(c3cccc(Cl)c3)C2C1=O` (centres undefined) here?
Its inhibition is 2.39%.

Which inhibition does the source give for `CC(C)n1cnc2c(NCCc3ccc(O)cc3)nc(Nc3cnccn3)nc21` here?
The inhibition was 36.5% (active).

Which inhibition does the source give for `CCc1cc2c(=O)c(-c3ccc4c(c3)OCCCO4)coc2cc1OC(=O)N1CCOCC1` here?
The inhibition was -8.61%.

Which inhibition does the source give for `Cc1ccc(C)c(N(Cc2ccccc2C)S(C)(=O)=O)c1` here?
Its inhibition is -3.99%.

With `CCCCOc1ccc(NS(=O)(=O)c2cc(F)ccc2OC)cc1` as the compound, how does the inhibition read?
Its inhibition is 1.6%.

Which inhibition does the source give for `CC(C)c1ccc(S(=O)(=O)N2CCN(C(=O)/C=C/c3ccccc3)CC2)cc1` here?
Its inhibition is 5.06%.

For `NS(=O)(=O)c1ccc(C(=O)OCc2cccc(Cl)c2Cl)cc1`, which inhibition is on record?
Its inhibition is 8.02%.

For `COCCNC(=O)c1ccc2c(c1)N=C(C)c1cc(C)ccc1S2`, which inhibition is on record?
The inhibition was 67.6% (active).

With `COc1cc(Nc2cc(C(=O)NCc3nc4ccccc4[nH]3)ccn2)cc(OC)c1OC` as the compound, how does the inhibition read?
Its inhibition is 2.93%.

For `Cc1cc(C)n(-c2nc(Nc3ccc(OC(F)(F)F)cc3)nc(-n3nc(C)cc3C)n2)n1`, which inhibition is on record?
Its inhibition is -10.5%.

For `O=C(COc1coc(CN2CCN(c3ccccc3F)CC2)cc1=O)N1CCCCCC1`, which inhibition is on record?
Its inhibition is -0.51%.

With `Cc1ccccc1NC(=O)CCC(=O)OCC(=O)c1ccc([N+](=O)[O-])cc1` as the compound, how does the inhibition read?
Its inhibition is 7.47%.

For `CCCCCCOc1cccc(NC(=O)Cn2c(-c3nonc3N)nc3ccccc32)c1`, which inhibition is on record?
The inhibition was 10.4%.

Which inhibition does the source give for `CC1CCc2c(sc(NC(=O)c3ccccc3F)c2C(=O)N2CCOCC2)C1` (centres undefined) here?
The inhibition was -2.16%.

With `COc1ccc(NC(=S)Nc2ccccc2C(C)=O)cc1` as the compound, how does the inhibition read?
Its inhibition is 8.25%.

With `Cc1ccccc1C(=O)Nc1ccc(Br)c(Cl)c1` as the compound, how does the inhibition read?
Its inhibition is -77.6%.

For `Cc1ccccc1Nc1ncnc2nc[nH]c12`, which inhibition is on record?
The inhibition was -0.78%.

With `Cc1nnc(SCC(=O)c2ccc3c(c2)OCCO3)o1` as the compound, how does the inhibition read?
The inhibition was -48.4%.

Which inhibition does the source give for `CC1CN(c2nc3c(c(=O)[nH]2)CCN(c2cnccn2)C3)CC(C)O1` (centres undefined) here?
Its inhibition is 9.31%.

For `COc1cc(OC)c(-n2c(C)cc(/C=C3/C(=N)N4C=CSC4=NC3=O)c2C)cc1Cl`, which inhibition is on record?
The inhibition was -0.88%.

With `Nc1ccc(Sc2ccccc2[N+](=O)[O-])cc1` as the compound, how does the inhibition read?
Its inhibition is -0.16%.

For `COc1ccc(-n2c(C)cc(C(=O)COC(=O)COc3ccccc3C=O)c2C)cc1`, which inhibition is on record?
The inhibition was 5.99%.

With `C=CCNS(=O)(=O)c1cc(C(=O)Nc2ccccc2C(F)(F)F)ccc1F` as the compound, how does the inhibition read?
The inhibition was -7.91%.

With `Cn1nnnc1-c1ccc(Nc2nccc(-c3ccc(N4CCC(O)CC4)c(C#N)c3)n2)cc1` as the compound, how does the inhibition read?
Its inhibition is 37.5% (active).

With `O=C(NCc1ccc(F)cc1)c1nc2c(nnn2Cc2ccc3c(c2)OCO3)c(=O)[nH]1` as the compound, how does the inhibition read?
The inhibition was -15.6%.

Which inhibition does the source give for `Cc1cccc(NC(=O)c2ccc(F)c(S(=O)(=O)N(C)C3CCCCC3)c2)c1` here?
The inhibition was -12.6%.

With `C=CCn1c(SCC(=O)N2CCOCC2)nc2scc(-c3ccccc3Cl)c2c1=O` as the compound, how does the inhibition read?
The inhibition was 49.9% (active).

With `O=C(Nc1ccc(Oc2ccccc2)cc1)c1ccc2c(=O)n(CCc3ccccc3)c(=S)[nH]c2c1` as the compound, how does the inhibition read?
The inhibition was 4.57%.

Which inhibition does the source give for `CC(C)n1cnc2c(NCCc3ccc(O)cc3)nc(Nc3cccc(N(C)C)c3)nc21` here?
Its inhibition is -1.31%.

For `COc1cccc(C(=O)NC(c2cccc([N+](=O)[O-])c2)c2cc(Cl)c3cccnc3c2O)c1` (centres undefined), which inhibition is on record?
The inhibition was 7.94%.

Which inhibition does the source give for `Nc1c(C(=O)Nc2cccc(C(=O)O)c2)sc2nc3c(cc12)CCCCC3` here?
Its inhibition is -17.2%.

For `COC(=O)c1c(C)oc2ccc(NS(=O)(=O)c3cccc4cccnc34)cc12`, which inhibition is on record?
The inhibition was 28.9%.

With `Clc1ccc(-n2ncc3c(NC4CCCCC4)ncnc32)cc1` as the compound, how does the inhibition read?
Its inhibition is 10.8%.

Which inhibition does the source give for `COc1cccc(/C=C/C(=O)NCC(=O)O)c1OC` here?
Its inhibition is -11.1%.

Which inhibition does the source give for `COc1ccc(C(=O)CSC2=C(C#N)C(c3cccs3)CC(=O)N2)cc1` (centres undefined) here?
Its inhibition is -82.2%.

Which inhibition does the source give for `O=C(Nc1nc(-c2ccc(F)cc2)cs1)c1ccc([N+](=O)[O-])cc1` here?
Its inhibition is 6.37%.

Which inhibition does the source give for `COC(=O)C1=C(C)N=c2s/c(=C/c3ccc(N(C)C)cc3)c(=O)n2C1c1ccccc1Cl` (centres undefined) here?
The inhibition was -14.2%.

For `c1ccc(CN2CCC(Nc3nc(Nc4ccc(N5CCOCC5)cc4)c4ncn(C5CCCCC5)c4n3)CC2)cc1`, which inhibition is on record?
Its inhibition is 7.35%.

For `Cc1nc2sc(C(c3ccc([N+](=O)[O-])cc3)N3CC(C)CC(C)C3)c(O)n2n1` (centres undefined), which inhibition is on record?
Its inhibition is 21.1%.

With `O=C(Nc1cc(F)cc(F)c1)c1cccs1` as the compound, how does the inhibition read?
The inhibition was -5.52%.

Which inhibition does the source give for `N#Cc1ccc(-c2csc(NC(=O)c3cc([N+](=O)[O-])ccc3Cl)n2)cc1` here?
Its inhibition is 14%.

Which inhibition does the source give for `CCOC(=O)c1c(NC(=O)c2cc([N+](=O)[O-])ccc2Cl)sc(-c2ccccc2)c1C` here?
The inhibition was 8.37%.

For `COc1ccc(-c2nc(Nc3cc(Oc4ccccc4)cc([N+](=O)[O-])c3)c3ccccc3n2)cc1OC`, which inhibition is on record?
The inhibition was -13.1%.

Which inhibition does the source give for `CC(=O)Nc1ccc(Nc2nc(N3CCC(N4CCOCC4)CC3)nc3c2ncn3-c2ccccc2)cc1` here?
The inhibition was 5.05%.

Which inhibition does the source give for `COc1ccc(-c2nc(NCCO)c3ncn(-c4ccsc4)c3n2)cn1` here?
The inhibition was 41.7% (active).

With `Cc1ccccc1C(=O)NCC1(c2cccs2)CC1` as the compound, how does the inhibition read?
The inhibition was -38.7%.

With `O=C(O)c1ccc(NS(=O)(=O)c2cccc(C(F)(F)F)c2)cc1` as the compound, how does the inhibition read?
The inhibition was 0.38%.

For `Cc1ccc(CCC(=O)Nc2ncc(Cc3cc(Cl)ccc3Cl)s2)o1`, which inhibition is on record?
Its inhibition is 43.6% (active).

For `CCn1nnc2c1CCN(CC(O)C(C)(C)C)C2` (centres undefined), which inhibition is on record?
The inhibition was -9.09%.

For `Cc1ccc(N2C(=O)Cc3c2nc(N)c2c(N)nc(N4CCCCC4)c(C#N)c32)cc1C`, which inhibition is on record?
Its inhibition is 18.1%.

Which inhibition does the source give for `OC1CCN(c2ccnc3c(-c4cccc(C(F)(F)F)c4)cnn23)CC1` here?
Its inhibition is 10%.

For `COc1ccc(-c2nc(Nc3cc(OC)c(OC)c(OC)c3)c3[nH]cnc3n2)cc1`, which inhibition is on record?
The inhibition was 54% (active).

For `COc1ccc(Nc2ncnc3c2cnn3-c2ccc(OC)cc2)cc1`, which inhibition is on record?
Its inhibition is -19.6%.

With `COc1ccc(C(=O)Nc2ccc3nc(N4CCCCC4)cc(C)c3c2)cc1OC` as the compound, how does the inhibition read?
The inhibition was -0.5%.

For `Cn1nc(CC(=O)Nc2ccc(F)c(F)c2)c2ccccc2c1=O`, which inhibition is on record?
The inhibition was 46.9% (active).
